SMILES strings stand for the structures. “And” between values parts separate entries of the source, which are not always exact repeats. Equal entries are not always repeated. Inconclusive results are not listed. The source made the active and inactive calls. Calls follow the shape of the dose curve; as a rule, active = well fitted curve in the direction sought with a large enough effect; inconclusive = small, poorly fitted or top-dose-only effect, or another doubt; inactive = no such curve, though single readings can be large or run the other way.
Potency is read from the fitted curve at half-maximal effect.

For this assay, the target named is Lysosomal acid glucosylceramidase (Homo sapiens) (UniProt P04062). Put plainly: qHTS Assay for Inhibitors and Activators of N370S glucocerebrosidase as a Potential Chaperone Treatment of Gaucher Disease: Primary Screen Confirmation.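 As to Potency: enzyme source is Gaucher patient spleen homogenate not purified recombinant protein.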 The settings on record: N370S glucocerebrosidase enzyme activity, fluorogenic substrate; series mostly up to 54 µM. In a few lines: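 Patient-spleen homogenate carrying N370S GC (27 ug) in pH 5.0 citrate buffer with 0.01% Tween-20, 1 mM 4-methylumbelliferyl-beta-glucoside, 40 min at 37C; fluorescence 365/440 nm after NaOH/glycine stop; AC50 from Hill fits.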
Chain of Lysosomal acid glucosylceramidase (Homo sapiens) (P04062 whole entry N409S): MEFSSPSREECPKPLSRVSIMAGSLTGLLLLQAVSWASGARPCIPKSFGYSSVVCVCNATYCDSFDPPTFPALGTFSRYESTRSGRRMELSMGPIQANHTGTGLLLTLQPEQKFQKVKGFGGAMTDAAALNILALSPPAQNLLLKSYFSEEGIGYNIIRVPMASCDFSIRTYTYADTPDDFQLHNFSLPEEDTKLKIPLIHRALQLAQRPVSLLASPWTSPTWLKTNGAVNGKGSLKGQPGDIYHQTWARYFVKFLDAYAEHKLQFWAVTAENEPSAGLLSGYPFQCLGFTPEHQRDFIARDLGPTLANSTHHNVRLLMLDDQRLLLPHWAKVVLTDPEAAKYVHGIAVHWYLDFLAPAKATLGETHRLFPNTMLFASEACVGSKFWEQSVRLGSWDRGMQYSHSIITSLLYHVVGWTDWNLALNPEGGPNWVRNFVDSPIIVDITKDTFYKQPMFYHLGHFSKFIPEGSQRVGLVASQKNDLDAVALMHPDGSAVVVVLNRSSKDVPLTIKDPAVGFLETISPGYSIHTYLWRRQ
As for `N=c1c(S(=O)(=O)c2ccccc2)cc2c(=O)n3ccccc3nc2n1CCCN1CCOCC1`, the Potency entry is “inactive”.
As for `O=[N+]([O-])c1ccccc1S(=O)(=O)N1CCN(c2nc(-c3ccccc3)nc3ccccc23)CC1`, the Potency is 5.69 µM (active).
For the molecule `O=S(=O)(c1ccc(Cl)cc1)N1CCN(c2nc(-c3ccc(F)cc3)nc3cc(Cl)ccc23)CC1`, the Potency result is “inactive”.
As for `Cc1cc2[nH]c(=O)c(=O)[nH]c2cc1S(=O)(=O)N1CCN(c2cccc(C(F)(F)F)c2)CC1`, the figure is 5.17 µM (active); as for `COc1cccc(CN(C)c2nc(-c3cccs3)nc3ccccc23)c1`, 2.01 µM (active); as for `Cc1ccc(S(=O)(=O)N2CCN(c3nc(-c4cccs4)nc(C)c3C)CC2)cc1`, 2.84 µM (active).
`Cc1ccc(S(=O)(=O)N2CCN(c3nc(-c4cccs4)nc4ccccc34)CC2)cc1`: the Potency is 259 nM (active) and 730 nM (active) and 366 nM (active).
With `O=C(Nc1cnn(Cc2ccc(F)cc2)c1)c1cnn2c(C(F)F)cc(-c3ccccc3)nc12` the entry was “inactive”; with `Cc1ccccc1-c1nccc(NCc2cccs2)n1`, 15.8 µM (active); with `O=S(=O)(c1ccccc1)N1CCN(c2nc(-c3cccs3)nc3ccccc23)CC1`, 1.46 µM (active) and 919 nM (active).
With `CC(=O)Nc1ccc(NC(=O)COc2ccccc2C(=O)Nc2cccc(Cl)c2Cl)cc1` the entry was “inactive”.
Take `N=c1c2c(-c3ccccc3)c(-c3ccccc3)n(Cc3ccco3)c2ncn1CCCn1ccnc1`: the Potency is 12.6 µM (active).
With `Cc1ccc(S(=O)(=O)N2CCCN(c3nc(-c4cccs4)nc4ccccc34)CC2)cc1` the figure was 5.66 µM (active).
With `O=C(NCCN1CCOCC1)c1ccc(/C=C2\Sc3ccccc3N(Cc3ccccc3F)C2=O)cc1` the figure was 7.3 µM (active); with `Cc1ccc(S(=O)(=O)N2CCN(c3nc(C#N)nc4ccccc34)CC2)cc1`, “inactive”.
For the molecule `S=C(NCCCc1cnc[nH]1)NCCCN(Cc1ccc(Cl)c(Cl)c1)c1ccccn1`, the Potency was 7.29 µM (active).

For the origin of these results see PubChem BioAssay AID2590 (National Center for Advancing Translational Sciences (NCATS), 2010).
